Results on 35 compounds are retold here after PubChem BioAssay (Tox21).

“And” between values parts separate entries of the source, which are not always exact repeats. Equal entries are not always repeated. Records with an inconclusive call do not appear. Entries that show only a call come without a potency. The source made the active and inactive calls. Calls come from the whole dose curve; as a rule, active = well fitted curve in the direction sought with a large enough effect in the repeat runs; inconclusive = weak or mixed curves; inactive = no such curve, though single readings can be large; an effect the other way counts as inactive or inconclusive.
Potency is the fitted concentration of half-maximal effect.

Chain of Luciferin 4-monooxygenase (Photinus pyralis) (P08659 whole entry, looked up): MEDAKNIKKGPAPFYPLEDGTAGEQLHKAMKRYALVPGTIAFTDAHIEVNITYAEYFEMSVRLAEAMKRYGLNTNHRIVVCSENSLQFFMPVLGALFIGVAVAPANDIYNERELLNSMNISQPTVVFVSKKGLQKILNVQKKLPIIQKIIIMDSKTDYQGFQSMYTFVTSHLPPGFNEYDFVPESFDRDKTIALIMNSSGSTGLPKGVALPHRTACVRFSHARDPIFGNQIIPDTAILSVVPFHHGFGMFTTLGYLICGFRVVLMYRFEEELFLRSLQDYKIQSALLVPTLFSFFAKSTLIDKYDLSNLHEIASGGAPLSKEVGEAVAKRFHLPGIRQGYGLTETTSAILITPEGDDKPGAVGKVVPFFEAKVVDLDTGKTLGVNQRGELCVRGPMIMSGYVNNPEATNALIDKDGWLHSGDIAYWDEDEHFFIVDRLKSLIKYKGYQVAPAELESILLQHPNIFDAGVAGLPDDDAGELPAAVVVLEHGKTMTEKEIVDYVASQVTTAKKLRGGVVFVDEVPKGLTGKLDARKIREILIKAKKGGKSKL

Test system in the first assay: not listed separately
Nature of the assay: qHTS assay to identify small molecule antagonists of the retinoic acid receptor (RAR) signaling pathway (AID 1159552; note: nearly all actives have a fitted effect of over 50% in size). Particulars: C3RL4 RARE luciferase reporter, retinol-stimulated, 6 h; series mostly up to 92.4 µM. Put shortly:
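Antagonism of retinol-induced RARE reporter activity was measured in C3RL4 cells. Exposure to compounds and 1 uM final retinol lasted 6 hr at 37 C, with luminescence as endpoint.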
On the technique in general: qHTS replaces the single test concentration by a dilution series.
Consider `O=C(Nc1cccc(C(F)(F)F)c1)c1cc(Br)cc(Br)c1O`, for which the Potency entry is “inactive”. The same measure, in the same setting: the value for `OCCN1CCN(CC/C=C2/c3ccccc3Sc3ccc(C(F)(F)F)cc32)CC1` was 26.6 µM (active).

As to `Oc1ccc(Cl)cc1Sc1cc(Cl)ccc1O`, the Potency is 26.6 µM (active).

Take `CCCCCCCCCOC(=O)c1ccc(O)cc1`: the Potency entry was “inactive”. The same measure, in the same setting: for `N=C1N=C(N)c2cc3ccccc3cc21` the value was 43.3 µM (active); for `O=c1cc(-c2ccc(O)cc2)oc2cc(O)cc(O)c12`, “inactive”; for `CN(C)c1ccc(SC#N)cc1`, 9.69 µM (active).

Regarding `CCOc1nc2cccc(C(=O)OC(C)OC(=O)OC3CCCCC3)c2n1Cc1ccc(-c2ccccc2-c2nn[nH]n2)cc1` (stereo not given), the Potency is 48.5 µM (active).

For `Nc1ccc2cc(S(=O)(=O)O)cc(O)c2c1N=Nc1ccccc1C(F)(F)F`, the Potency entry was “inactive”. The same measure, in the same setting: the value for `O=c1c(-c2ccccc2)c1-c1ccccc1` was 4.22 µM (active).

Test system in another assay: not listed separately
Nature of the assay: qHTS assay to identify small molecule agonists of the retinoic acid receptor (RAR) signaling pathway (AID 1159553). Particulars: C3RL4 RARE luciferase reporter, agonist, 6 h; series mostly up to 73.3 µM. Put shortly: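 Quantitative high-throughput format: the Tox21 10K library was tested on C3RL4 RARE-luciferase cells for 6 hr at 37 C and 5% CO2, with luminescence measured after a 30 min room-temperature reagent step.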
Take `O=C(Nc1cccc(C(F)(F)F)c1)c1cc(Br)cc(Br)c1O`: the Potency result was “inactive”.

For `Oc1ccc(Cl)cc1Sc1cc(Cl)ccc1O`, the Potency entry was “inactive”. Same read-out and setting: the value for `CCCCCCCCCOC(=O)c1ccc(O)cc1` was “inactive”; that for `O=c1cc(-c2ccc(O)cc2)oc2cc(O)cc(O)c12` was 1.56 µM (active).

Regarding `CN(C)c1ccc(SC#N)cc1`, the Potency result is “inactive”. In the case of `CCOc1nc2cccc(C(=O)OC(C)OC(=O)OC3CCCCC3)c2n1Cc1ccc(-c2ccccc2-c2nn[nH]n2)cc1` (stereo not given), the Potency entry is “inactive”. As to `Nc1ccc2cc(S(=O)(=O)O)cc(O)c2c1N=Nc1ccccc1C(F)(F)F`, the Potency entry is “inactive”. As for `O=c1c(-c2ccccc2)c1-c1ccccc1`, the Potency result was “inactive”.

Test system in another assay: not listed separately
The assay is described as follows: qHTS assay to identify small molecule antagonists of the estrogen related receptor (ERR) signaling pathway from Tox21 library - cell viability counter screen (AID 1224834). Note: nearly all actives have a fitted effect of over 30% in size. Particulars: ERR reporter cells viability, CellTiter-Fluor, 17.5 h; series mostly up to 92.4 µM. Put shortly: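 Compounds in DMSO were pinned onto ERR cells that had been incubated for 6 h, and the plates were held at 37 C for 17.5 h. CellTiter-Fluor reagent was then added and fluorescence was measured after 30 min.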
Take `OCCN1CCN(CC/C=C2/c3ccccc3Sc3ccc(C(F)(F)F)cc32)CC1`: the Potency was 29.8 µM (active). In the case of `O=C(O)c1cc(O)c2c(c1)C(=O)c1cccc(O)c1C2=O`, the Potency entry is “inactive”.

Turning to `Oc1ccc(Cl)cc1Sc1cc(Cl)ccc1O`, the Potency is 30.6 µM (active) and 26.6 µM (active). As to `CCCCCCCCCOC(=O)c1ccc(O)cc1`, the Potency is 53.7 µM (active). In the case of `N=C1N=C(N)c2cc3ccccc3cc21`, the Potency is 27.3 µM (active). Same read-out and setting: the value for `O=c1cc(-c2ccc(O)cc2)oc2cc(O)cc(O)c12` was 49.2 µM (active) and 30.6 µM (active); that for `CCCCCCCC[N+](CCCCCCCC)(CCCCCCCC)CCCCCCCC` was 24.3 µM (active). Still for that read-out and setting: for `C[C@@H]1C[C@H]2[C@@H]3CCC4=CC(=O)C=C[C@]4(C)[C@@]3(Cl)[C@@H](O)C[C@]2(C)[C@@]1(OC(=O)c1ccco1)C(=O)CCl` the value was 23.7 µM (active); for `O=[N+]([O-])c1cc([N+](=O)[O-])c2ccc(S(=O)(=O)O)cc2c1O`, 12.1 µM (active); for `CN(C)c1ccc(SC#N)cc1`, “inactive”.

As to `CCOc1nc2cccc(C(=O)OC(C)OC(=O)OC3CCCCC3)c2n1Cc1ccc(-c2ccccc2-c2nn[nH]n2)cc1` (stereo not given), the Potency is 54.4 µM (active). Regarding `CCN(Cc1cccnc1)C(=O)c1cccc(Cl)c1[C@]1(C)C(=O)N(Cc2ccc(OC)cc2OC)c2ccc(Cl)cc21`, the Potency was 28.6 µM (active). With `CN1CCC(Nc2ncc3ncnc(Nc4ccc(F)c(Cl)c4)c3n2)CC1`, the Potency is 26.6 µM (active).

For the compound `C/C=C1/C(=O)C[C@H]2[C@@H]3CCC4=CC(=O)CC[C@]4(C)[C@H]3CC[C@]12C`, the Potency was 60.9 µM (active). The same measure, in the same setting: the value for `CC[C@H](c1ccc(O)cc1)[C@@H](CC)c1ccc(O)cc1` was 27.3 µM (active). Still for that read-out and setting: the value for `O=c1c(-c2ccccc2)c1-c1ccccc1` was 8.41 µM (active).

In another assay the target is Luciferin 4-monooxygenase (Photinus pyralis) (UniProt P08659). Nature of the assay: qHTS assay to identify small molecule inhibitors of firefly luciferase (AID 1224835). Note: nearly all actives have a fitted effect of over 25% in size. Particulars: purified P. pyralis luciferase, luminescence inhibition; series mostly up to 115 µM. Put shortly:
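Inhibition of purified Photinus luciferase is measured by luminescence. Substrate levels (D-luciferin, ATP) sit at their KM values. Each compound is tested in a concentration series.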
As to `CCCCCCCCCCCCCCCC[N+](C)(C)CCN(Cc1ccc(OC)cc1)c1ncccn1`, the Potency entry is “inactive”.

In the case of `O=C(Nc1cccc(C(F)(F)F)c1)c1cc(Br)cc(Br)c1O`, the Potency is 3.99 µM (active).

Turning to `OCCN1CCN(CC/C=C2/c3ccccc3Sc3ccc(C(F)(F)F)cc32)CC1`, the Potency result is “inactive”. On the same count and under the same terms, for `O=C(O)c1cc(O)c2c(c1)C(=O)c1cccc(O)c1C2=O` the value was “inactive”; for `Oc1ccc(Cl)cc1Sc1cc(Cl)ccc1O`, “inactive”; for `CCCCCCCCCOC(=O)c1ccc(O)cc1`, 70 µM (active). Take `N=C1N=C(N)c2cc3ccccc3cc21`: the Potency entry was “inactive”. In the case of `CCCCCCCCS(=O)C(C)Cc1ccc2c(c1)OCO2` (stereo not given), the Potency result is “inactive”. For the compound `CCCCN1C(=O)[C@@H]([C@H](O)C2CCCCC2)NC(=O)C12CCN(Cc1ccc(Oc3ccc(C(=O)O)cc3)cc1)CC2`, the Potency result is “inactive”.

With `O=c1cc(-c2ccc(O)cc2)oc2cc(O)cc(O)c12`, the Potency is 10.2 µM (active) and 7.96 µM (active). As to `CNCc1cc(F)ccc1Oc1ccc(Cl)c(Cl)c1`, the Potency entry was “inactive”.

Turning to `CC(=O)S[C@@H]1CC2=CC(=O)CC[C@]2(C)[C@H]2CC[C@@]3(C)[C@@H](CC[C@@]34CCC(=O)O4)[C@H]12`, the Potency result was “inactive”. The same measure, in the same setting: for `O=C(Nc1cccc(Cl)c1)OCC#CCCl` the value was 44.8 µM (active); for `Nc1ccc2c3c(cccc13)-c1ccccc1-2`, 22.7 µM (active); for `CCC(CN)=C(c1ccccc1)c1ccccc1`, “inactive”. The same measure, in the same setting: for `CCCCCCCCCCCCCCCC(=O)OC[C@H](O)[C@H]1OC(=O)C(O)=C1O` the value was 63.3 µM (active); for `C[C@@H]1C[C@H]2[C@@H]3CCC4=CC(=O)C=C[C@]4(C)[C@@]3(Cl)[C@@H](O)C[C@]2(C)[C@@]1(OC(=O)c1ccco1)C(=O)CCl`, “inactive”. Still for that read-out and setting: for `c1cc(C(c2ccc(OCC3CO3)cc2)c2ccc(OCC3CO3)cc2)ccc1OCC1CO1` (stereo not given) the value was “inactive”; for `CCOc1nc2cccc(C(=O)OC(C)OC(=O)OC3CCCCC3)c2n1Cc1ccc(-c2ccccc2-c2nn[nH]n2)cc1` (stereo not given), 56.4 µM (active); for `CCCCN(CCCC)c1ccc(C(=O)c2ccccc2C(=O)O)c(O)c1`, “inactive”. Regarding `CCCC/C=C/CCCCO`, the Potency entry was “inactive”. On the same count and under the same terms, the value for `CCN(Cc1cccnc1)C(=O)c1cccc(Cl)c1[C@]1(C)C(=O)N(Cc2ccc(OC)cc2OC)c2ccc(Cl)cc21` was “inactive”; that for `Nc1ccc2cc(S(=O)(=O)O)cc(O)c2c1N=Nc1ccccc1C(F)(F)F` was 63.3 µM (active); that for `NC(=NCCCCCCN=C(N)/N=C(\N)Nc1ccc(Cl)cc1)/N=C(\N)Nc1ccc(Cl)cc1` was “inactive”.

`CCOC(=O)c1nc(C(Cl)(Cl)Cl)n(-c2ccc(Cl)cc2Cl)n1`: the Potency result is “inactive”. For the compound `CN1CCC(Nc2ncc3ncnc(Nc4ccc(F)c(Cl)c4)c3n2)CC1`, the Potency result was “inactive”. On the same count and under the same terms, for `Cc1nc(-c2ccc3c(c2)CCN(CCC2CCC(NC(=O)/C=C/c4ccc(F)cc4)CC2)CC3)no1` (stereo not given) the value was “inactive”; for `C/C=C1/C(=O)C[C@H]2[C@@H]3CCC4=CC(=O)CC[C@]4(C)[C@H]3CC[C@]12C`, “inactive”; for `CC[C@H](c1ccc(O)cc1)[C@@H](CC)c1ccc(O)cc1`, “inactive”. The same measure, in the same setting: the value for `CSc1ccc2c(c1)C(N1CCN(C)CC1)Cc1ccccc1S2` (stereo not given) was “inactive”; that for `CNC(=O)c1ccccc1` was “inactive”.
